Compound activity from PubChem BioAssay.
14-3-3 Bad inh – inhibitors of 14-3-3 zeta/Bad binding, primary screen, biochemical, TR-FRET, bovine 14-3-3 zeta | TR-FRET 14-3-3zeta/Dy647-pBad peptide displacement, 1 h | inhibition, % at 21.7 µM | hit rate 0.71% among 220,000;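 active means inhibition above about 70%, limit read from the data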;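 further: 0% = full 14-3-3 plus peptide FRET controls and 100% = background without 14-3-3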
Target sequence (P63103 whole entry, looked up): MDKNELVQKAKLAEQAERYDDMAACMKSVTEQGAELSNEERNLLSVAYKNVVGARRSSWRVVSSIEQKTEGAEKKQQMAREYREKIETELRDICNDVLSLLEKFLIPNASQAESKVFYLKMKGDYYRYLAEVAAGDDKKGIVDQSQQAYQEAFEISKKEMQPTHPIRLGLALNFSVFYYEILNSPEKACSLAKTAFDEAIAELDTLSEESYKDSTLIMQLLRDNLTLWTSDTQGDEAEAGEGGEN
Mcl1 Bid PPI – Mcl-1/Bid binding inhibitors, primary screen, biochemical, TR-FRET, 1536-well. hit rate 0.97% among 220,000. Induced myeloid leukemia cell differentiation protein Mcl-1 (Homo sapiens), Q07820. inhibition, % at 21.7 µM. TR-FRET Mcl-1/Bid-Dy647 peptide binding;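 active means compounds that cut the binding signal by more than half at the single screening dose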;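 further: His-tagged Mcl-1 with europium anti-His antibody binding Bid BH3 peptide; 0% = Mcl-1 plus peptide wells and 100% = peptide-only wells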
Target sequence (Q07820 whole entry, looked up): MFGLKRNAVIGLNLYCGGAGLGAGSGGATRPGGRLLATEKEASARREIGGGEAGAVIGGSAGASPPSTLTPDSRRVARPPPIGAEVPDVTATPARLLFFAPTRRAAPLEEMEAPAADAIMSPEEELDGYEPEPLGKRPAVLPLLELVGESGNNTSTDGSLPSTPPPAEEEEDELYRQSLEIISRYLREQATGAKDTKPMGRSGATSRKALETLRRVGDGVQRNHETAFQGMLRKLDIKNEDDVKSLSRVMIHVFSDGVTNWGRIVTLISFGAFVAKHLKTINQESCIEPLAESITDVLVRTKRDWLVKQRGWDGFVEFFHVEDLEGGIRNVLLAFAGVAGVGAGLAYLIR
Mcl1 Noxa PPI – Mcl-1/Noxa binding inhibitors, primary screen, biochemical, TR-FRET, 1536-well; Induced myeloid leukemia cell differentiation protein Mcl-1 (Homo sapiens), Q07820; TR-FRET Mcl-1/Noxa peptide binding, 2 h; inhibition, % at 21.7 µM; hit rate 1.5% among 220,000;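 active means compounds that cut the protein-peptide binding signal by more than 50% relative to plate controls in a single-dose test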;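 further: His-tagged Mcl-1 with rhodamine Noxa BH3 peptide and terbium anti-His antibody; 0% = Mcl-1 plus Noxa peptide wells and 100% = peptide-only wells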
p47phox inh – p47phox/p22phox peptide binding inhibitors, primary screen, biochemical, uHTS, NADPH oxidase regulatory subunit | fluorescence polarization, 2 h | AID 1274, 2008 | Neutrophil cytosol factor 1 (Homo sapiens), P14598 | inhibition, % at 24.7 µM | hit rate 0.53% among 220,000;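 active means inhibition above about 30%, limit read from the data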;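 further: 0% = p47phox with labelled peptide and 100% = labelled peptide alone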
Bim-Mcl-1 – inhibitors of Bim peptide binding to Mcl-1, primary screen, biochemical, bead-based flow cytometry, multiplex; Bim peptide-Mcl-1 binding; inhibition, % at 10 µM; hit rate 0.1% among 190,000; in the data active means inhibition above about 40%;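 further: 0% = no compound tracer wells and 100% = peptide blocker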
* marks the source's active call; other numbers are inactive results; x = no result shown. Rows were chosen to be rich in hits. Some 3.1% of all compounds tested hit in one or more screens of this group.

SMILES	14-3-3 Bad inh	Mcl1 Bid PPI	Mcl1 Noxa PPI	p47phox inh	Bim-Mcl-1
COc1ccc(CCNC(=O)COC(=O)Cc2cccc3ccccc23)cc1	8.9	-5.4	83.1*	3.4	-6.0
O=C(NCc1ccc(F)cc1)C1CCN(c2cnccn2)CC1	-1.4	-35.2	14.4	-8.3	0.0
O=C(O)Cn1cc(/C=c2/sc3nc4ccccc4n3c2=O)c2ccccc21	-13.8	-28.7	64.1*	-59.2	0.0
Cc1c(Br)c(=O)oc2c(Br)c(O)c(O)cc12	8.4	-111.9	64.5*	1.1	8.0
CCc1ccc(CNC(=O)Cn2nc(-c3ccc(C)cc3)ccc2=O)cc1	13.3	2.5	9.2	-4.0	0.0
Cc1c(C(=O)OC(C)C)[nH]c2c1C(=O)CC(C)(C)C2	-7.9	-17.5	-4.6	-6.6	-2.0
COc1ccc(Cn2c(=O)cc(N)n(-c3ccccc3C)c2=O)cc1	97.3*	0.2	-0.2	-5.4	x
O=C(CSc1nc2ccc(Cl)cc2[nH]1)NC1CCCc2ccccc21 (stereo not drawn)	1.5	3.9	11.9	-11.3	-2.0
O=C(Nc1ccc2nc(-c3cccs3)[nH]c2c1)c1cccs1	0.9	-1.7	18.2	-11.1	7.0
CCN(CC)c1ccc(/C=N/Nc2cccc(C)c2)c(O)c1	2.3	78.6*	39.6	-4.3	17.0
O=C1C(Cl)=C(Nc2ccc3cn[nH]c3c2)C(=O)c2ccccc21	-2.4	-67.2	92.8*	28.6	x
COC(=O)c1c(NC(=S)Nc2ccc(CC(=O)O)cc2)sc(C)c1C	-16.7	-81.2	72.2*	-7.7	-5.0
Cc1ccc(N=Nc2c(C)[nH]n(C(N)=S)c2=O)cc1C	-6.4	-57.2	-1.0	-8.2	-1.0
Cc1nc2c(c(=O)n1CCC1=CCCCC1)c1nc3ccccc3nc1n2/N=C/c1ccccc1	-2.5	-10.5	16.8	-99.4	0.0
c1coc(-c2nnc3sc(Cc4cccs4)nn23)c1	-13.8	-25.2	38.8	-15.5	-2.0
Nc1cc(N)nc(SCC(=O)c2ccc3c(c2)NC(=O)CO3)n1	-5.5	-34.6	2.8	-2.2	-4.0
COc1ccc(CNC(=O)c2ccc(Br)o2)cc1	6.9	-2.4	8.1	2.7	0.0
N=C1/C(=C/c2ccc(-c3cccc(C(=O)O)c3)o2)C(=O)N=C2SC=C(c3ccccc3)N12	93.2*	97.9*	108.8*	-73.8	0.0
COC(=O)c1ccc(NS(=O)(=O)c2cccc3cccnc23)cc1	-4.9	-4.9	8.8	49.1*	3.0
O=C(NCc1cccnc1)c1ccc(-c2ccc(Cl)cc2)o1	1.9	-32.6	8.8	-4.7	-3.0
O=C(NCC1CCCO1)c1cc([N+](=O)[O-])ccc1Cl (stereo not drawn)	-17.6	93.6*	8.8	-14.9	-1.0
COc1ccc(-n2c(=S)[nH]c3cc(C(=O)NCc4ccco4)ccc3c2=O)cc1OC	5.7	-30.1	23.4	4.3	0.0
NC(=O)c1ccc(Nc2nnc(-c3ccc(O)cc3)c3ccccc23)cc1	25.4	13.2	51.8*	-11.4	-4.0
COc1ccc(CNC(=O)c2n[nH]c3ccccc23)cc1OC	3.7	55.2*	5.2	7.3	0.0
O=C(/C=C/c1cc[n+](CC(=O)c2ccc3cccc4c3c2CC4)cc1)c1ccc2cccc3c2c1CC3	94.4*	98.7*	55.1*	29.1	x
SMILES	14-3-3 Bad inh	Mcl1 Bid PPI	Mcl1 Noxa PPI	p47phox inh	Bim-Mcl-1
COc1cc(/C=N/N=C2/NC(=O)C(CC(=O)O)S2)ccc1OCc1ccc(Cl)cc1 (stereo not drawn)	2.8	-27.7	13.5	-22.4	-5.0
CC1Cc2ccccc2N1CC(=O)Nc1ccc(N2CCOCC2)cc1 (stereo not drawn)	-15.6	-36.9	25.0	3.3	-4.0
COc1ccc(/C=C(\C#N)C(=O)NCCc2ccccc2)cc1OCc1ccccc1	13.2	-14.3	21.7	1.9	-1.0
COc1ccc2nc(NC(=S)N(C)C)sc2c1	3.3	-13.1	-29.2	-11.7	0.0
C/C(=N\NC(=O)c1ccc(Cl)cc1)c1cccs1	-1.9	30.0	29.9	37.7*	3.0
CN(C)c1ccc(N=C/C=C2/N(C)c3ccccc3C2(C)C)cc1	-20.3	-69.2	64.1*	-55.0	-11.0
Cc1cc2nnc(SCC(=O)N3C(C)CCCC3C)n2c(N)n1 (stereo not drawn)	5.7	-5.6	0.5	53.6*	0.0
CCCCCCC(=O)Oc1ccc(N2C(=O)CCC2=O)cc1	1.9	5.3	55.2*	6.5	2.0
O=S(=O)(c1ccc(N=C2NN=C(c3cc(F)ccc3F)CS2)cc1)N1CCOCC1	-20.6	-25.8	15.6	-21.9	-6.0
Cc1ccccc1OCCCCCn1ccnc1	-17.4	0.9	19.2	-12.3	0.0
CCOc1cccc2cc(-c3cn4cc(C)ccc4n3)c(=O)oc12	54.8	79.6*	11.9	6.7	0.0
N#CCCC(CCC#N)C1=NCCc2ccccc21	-0.4	-16.1	-8.5	-8.7	x
COc1ccc2oc(=O)c(/C(C)=N/Nc3nc(-c4cc(C)ccc4C)cs3)cc2c1	-8.7	-18.2	-13.2	-43.7	-4.0
CCOC(=O)c1c(C)[nH]c(C(=O)COC(=O)/C=C/c2ccc3c(c2)OCO3)c1C	5.0	55.8*	23.7	-34.7	-1.0
CCCCCNC(=O)c1ccc2c(=O)n(CCOC)c(=O)[nH]c2c1	-8.2	17.7	9.9	-7.1	-1.0
C=CCNCCCOc1ccc(Cl)cc1C(C)(C)C	65.2	32.5	27.6	-10.2	2.0
O=[N+]([O-])c1cccc(NC2=NCCC2)c1	-8.8	-31.9	-0.3	5.3	0.0
CCCc1cc(=O)oc2c(C)c(OCC(=O)c3ccc(N4CCCC4)cc3)ccc12	67.2	48.7	32.2	34.1*	-21.0
C#CCOCCOCCOCCNc1nc(N2CCN(C(=O)[C@H](CCCCN)n3cc([C@@H](N)CO)nn3)CC2)nc(N2CCN(C(=O)[C@H](Cc3cc4ccccc4[nH]3)n3cc([C@@H](N)CC(C)C)nn3)CC2)n1	32.6	53.5*	35.5	x	1.0
COc1ccc2[nH]c3c(C)c4ccncc4c(C)c3c2c1	49.9	-10.0	85.6*	91.8*	x
CCN=C1S/C(=C\c2ccc(-c3cccc(C(=O)O)c3)o2)C(=O)N1CC	-9.4	-22.1	35.4	-14.1	4.0
CCOc1cccc2cc(C(C)=O)oc12	-21.1	-4.3	12.3	-1.2	-2.0
NC(=O)c1c(NC(=O)CN2C(=O)NC(Cc3ccccc3)C2=O)sc2c1CCC2 (stereo not drawn)	2.7	-12.3	34.5	-16.8	x
Clc1ccc2nc(CN3CCCc4ccccc43)cn2c1	5.7	100.3*	47.0	-18.6	-4.0
COc1cc([N+](=O)[O-])ccc1NC(=O)NCc1ccco1	3.2	26.8	16.9	7.8	0.0
COc1ccc(C(=O)Nc2ccc(C(=O)OCC(=O)c3cccc4ccccc34)cc2)cc1	6.7	-7.0	15.1	-4.8	44.0*
Cc1ccc(N(CC(=O)N/N=C/c2cccnc2)S(=O)(=O)c2ccccc2)cc1	-1.8	-27.2	2.1	-20.2	2.0
